“And” between values parts separate entries of the source, which are not always exact repeats. Identical values can stand only once. Records with an inconclusive call do not appear. A call without a number means that no potency is given here. The source made the active and inactive calls. Calls follow the shape of the full dose curve.

These results are taken from PubChem BioAssay (NCATS).
Potency is read from the fitted curve at half-maximal effect.

The first experiment can be described thus: Cytotoxicity counterscreen for inhibitors of SARS-CoV-2 cell entry (AID 1645845). Also: nearly all actives have a fitted effect of over 50% in size. To be noted: cell viability (SARS-CoV-2 entry assay cells); series mostly up to 57.1 µM. The procedure, abridged: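 After a 15 min room-temperature ATPLite 1step step, luminescence reflected ATP remaining in HEK293-ACE2 cells exposed to compound for 1 h plus 48 h at 37 C, with percent activity set by cell and no-cell controls.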
A general note: Counterscreens check selectivity or assay interference.
Take `COc1cc(NC(C)CCCN)c2ncccc2c1` (stereo not drawn): the Potency result was “inactive”.

`OCCN1CCN(CCCN2c3ccccc3Sc3ccc(Cl)cc32)CC1`: the Potency is 28.2 µM (active).

As to `CC(N)C12CC3CC(CC(C3)C1)C2` (stereo not drawn), the Potency result was “inactive”.

Turning to `O=C(c1ccccc1)c1ccc2n1CCC2C(=O)O` (stereo not drawn), the Potency entry is “inactive”.

As for `CC[C@@]1(c2ccccc2)NC(=O)N(C)C1=O`, the Potency entry was “inactive”.

Regarding `Cn1cc[nH]c1=S`, the Potency result was “inactive”.

For `CC1=NS(=O)(=O)c2cc(Cl)ccc2N1`, the Potency result was “inactive”.

For the molecule `CCCC(=O)Nc1ccc(OCC(O)CNC(C)C)c(C(C)=O)c1` (stereo not drawn), the Potency entry was “inactive”.

As for `COc1cc(C(=O)NCc2ccc(OCCN(C)C)cc2)cc(OC)c1OC`, the Potency result was “inactive”.

For `CN(C)c1cc(NC(=O)CNC(C)(C)C)c(O)c2c1C[C@@H]1C[C@H]3[C@H](N(C)C)C(=O)C(C(N)=O)=C(O)[C@@]3(O)C(=O)C1=C2O`, the Potency result was “inactive”.

`O=C(CCCN1CCC(O)(c2ccc(Cl)cc2)CC1)c1ccc(F)cc1`: the Potency entry is “inactive”.

On to `COC1(CS(=O)c2ccccc2)CCN(CCc2c[nH]c3ccc(F)cc23)CC1` (stereo not drawn), for which the Potency entry was “inactive”.

`CNC1(C)C2CCC(C2)C1(C)C` (stereo not drawn): the Potency entry is “inactive”.

`Cc1cccc(C)c1OCC(C)N` (stereo not drawn): the Potency result was “inactive”.

On to `COc1cc2nc(N3CCN(C(=O)C4CCCO4)CC3)nc(N)c2cc1OC` (stereo not drawn), for which the Potency entry is “inactive”.

Consider `O=C(NCCN1CCOCC1)c1ccc(Cl)cc1`, for which the Potency result was “inactive”.

Turning to `CNCCCN1c2ccccc2CCc2ccccc21`, the Potency entry was “inactive”.

As for `O[C@@H]1CO[C@H]2[C@@H]1OC[C@@H]2O`, the Potency result is “inactive”.

On to `O=P(O)(O)C(O)(Cc1cccnc1)P(=O)(O)O`, for which the Potency entry is “inactive”.

With `O=C1CCC(N2C(=O)c3ccccc3C2=O)C(=O)N1` (stereo not drawn), the Potency entry is “inactive”.

For the molecule `CCCCC1=NC2(CCCC2)C(=O)N1Cc1ccc(-c2ccccc2-c2nn[nH]n2)cc1`, the Potency entry is “inactive”.

On to `Cc1nccn1CC1CCc2c(c3ccccc3n2C)C1=O` (stereo not drawn), for which the Potency result was “inactive”.

Regarding `CO/N=C1\CN(c2nc3c(cc2F)c(=O)c(C(=O)O)cn3C2CC2)CC1CN` (stereo not drawn), the Potency entry is “inactive”.

Consider `Cn1c(=O)c2c(ncn2CC(O)CO)n(C)c1=O` (stereo not drawn), for which the Potency entry is “inactive”.

On to `Cc1[nH]c(=O)c(C#N)cc1-c1ccncc1`, for which the Potency entry is “inactive”.

In the case of `CCC(C)(C)C(=O)O[C@H]1C[C@@H](C)C=C2C=C[C@H](C)[C@H](CC[C@@H]3C[C@@H](O)CC(=O)O3)[C@H]21`, the Potency result is “inactive”.

For `Cn1ccc2cc3c(cc21)CCN3C(=O)Nc1cccnc1`, the Potency entry was “inactive”.

For `Oc1ccc(C2CNCCc3c2cc(O)c(O)c3Cl)cc1` (stereo not drawn), the Potency result was “inactive”.

Consider `CN1CCN(CCCN2c3ccccc3Sc3ccc(Cl)cc32)CC1`, for which the Potency entry was “inactive”.

For `CNS(=O)(=O)Cc1ccc2[nH]cc(CCN(C)C)c2c1`, the Potency result is “inactive”.

Take `CC(=O)Nc1nnc(S(N)(=O)=O)s1`: the Potency entry was “inactive”.

Regarding `c1cnc2cc3c(cc2n1)C1CNCC3C1`, the Potency entry was “inactive”.

As for `O=C(OC1C[C@H]2CC[C@@H](C1)[N+]21CCCC1)C(O)(c1ccccc1)c1ccccc1` (stereo partly drawn), the Potency entry is “inactive”.

In the case of `CN(C)CCC=C1c2ccccc2CCc2ccccc21`, the Potency entry is “inactive”.

For the molecule `NC(=O)C(c1ccccc1)(c1ccccc1)[C@@H]1CCN(CCc2ccc3c(c2)CCO3)C1`, the Potency result is “inactive”.

With `Cc1ccc2c(n1)Oc1ccc(C(C)C(=O)OCC(=O)N(C)C)cc1C2` (stereo not drawn), the Potency entry is “inactive”.

On to `C=C[C@H]1CN2CC[C@H]1C[C@@H]2[C@@H](O)c1ccnc2ccc(OC)cc12`, for which the Potency result is “inactive”.

For the molecule `CC(=O)O[C@@]12CO[C@@H]1C[C@H](O)[C@@]1(C)C(=O)[C@H](O)C3=C(C)[C@@H](OC(=O)[C@H](O)[C@@H](NC(=O)OC(C)(C)C)c4ccccc4)C[C@@](O)([C@@H](OC(=O)c4ccccc4)[C@H]21)C3(C)C`, the Potency was 8.91 µM (active).

In the case of `CNS(=O)(=O)CCc1ccc2[nH]cc(C3CCN(C)CC3)c2c1`, the Potency result was “inactive”.

The nature of a further experiment: Primary qHTS to identify inhibitors of SARS-CoV-2 cell entry (AID 1645846). Also: nearly all actives have a fitted effect of over 45% in size. To be noted: SARS-CoV-2 pseudovirus cell entry assay, luminescence; activity change, negative = inhibition: at 57.1 µM (top of the series) unless noted; series mostly up to 57.1 µM. The procedure, abridged:
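HEK293-ACE2 (Expi293F, stable hACE2), 1500 cells/well, o/n 37C; cpd 23 nL pin, 1 h; MLV-PP w/ SARS-CoV-2-S (Wuhan-Hu-1, Δ19 C-term); 48 h 37C; Bright-Glo luminescence; normalized vs S-PP and bald PP.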
Consider `COc1cc(NC(C)CCCN)c2ncccc2c1` (stereo not drawn), for which the activity change, negative = inhibition worked out at 2.06%.

Consider `CC(N)C12CC3CC(CC(C3)C1)C2` (stereo not drawn), for which the activity change, negative = inhibition was -7.42%.

As to `O=C(c1ccccc1)c1ccc2n1CCC2C(=O)O` (stereo not drawn), the Potency entry was “inactive”.

`CC[C@@]1(c2ccccc2)NC(=O)N(C)C1=O`: the activity change, negative = inhibition is -24.8%.

`Cn1cc[nH]c1=S`: the Potency entry is “inactive”.

Take `CC1=NS(=O)(=O)c2cc(Cl)ccc2N1`: the Potency entry is “inactive”.

With `CCCC(=O)Nc1ccc(OCC(O)CNC(C)C)c(C(C)=O)c1` (stereo not drawn), the activity change, negative = inhibition came out at 4.12%.

Take `COc1cc(C(=O)NCc2ccc(OCCN(C)C)cc2)cc(OC)c1OC`: the Potency result was “inactive”.

With `CN(C)c1cc(NC(=O)CNC(C)(C)C)c(O)c2c1C[C@@H]1C[C@H]3[C@H](N(C)C)C(=O)C(C(N)=O)=C(O)[C@@]3(O)C(=O)C1=C2O`, the activity change, negative = inhibition was -25.4%.

`CNC1(C)C2CCC(C2)C1(C)C` (stereo not drawn): the Potency entry is “inactive”.

Regarding `Cc1cccc(C)c1OCC(C)N` (stereo not drawn), the activity change, negative = inhibition was -0.301%.

On to `COc1cc2nc(N3CCN(C(=O)C4CCCO4)CC3)nc(N)c2cc1OC` (stereo not drawn), for which the activity change, negative = inhibition was -6.28%.

As to `O=C(NCCN1CCOCC1)c1ccc(Cl)cc1`, the Potency entry was “inactive”.

For `O[C@@H]1CO[C@H]2[C@@H]1OC[C@@H]2O`, the Potency entry was “inactive”.

Turning to `O=P(O)(O)C(O)(Cc1cccnc1)P(=O)(O)O`, the activity change, negative = inhibition was 4.27% and -14.8%.

For `O=C1CCC(N2C(=O)c3ccccc3C2=O)C(=O)N1` (stereo not drawn), the activity change, negative = inhibition was -0.562% and -0.309%.

For the molecule `CCCCC1=NC2(CCCC2)C(=O)N1Cc1ccc(-c2ccccc2-c2nn[nH]n2)cc1`, the Potency entry was “inactive”.

For `Cc1nccn1CC1CCc2c(c3ccccc3n2C)C1=O` (stereo not drawn), the activity change, negative = inhibition was -12.3%.

Take `CO/N=C1\CN(c2nc3c(cc2F)c(=O)c(C(=O)O)cn3C2CC2)CC1CN` (stereo not drawn): the activity change, negative = inhibition was -12.6%.

In the case of `CCC(C)(C)C(=O)O[C@H]1C[C@@H](C)C=C2C=C[C@H](C)[C@H](CC[C@@H]3C[C@@H](O)CC(=O)O3)[C@H]21`, the Potency result is “inactive”.

Regarding `Cn1ccc2cc3c(cc21)CCN3C(=O)Nc1cccnc1`, the activity change, negative = inhibition is -18.3%.

As to `Oc1ccc(C2CNCCc3c2cc(O)c(O)c3Cl)cc1` (stereo not drawn), the Potency entry is “inactive”.

Consider `CNS(=O)(=O)Cc1ccc2[nH]cc(CCN(C)C)c2c1`, for which the Potency result is “inactive”.

For `CC(=O)Nc1nnc(S(N)(=O)=O)s1`, the activity change, negative = inhibition came to 1.7%.

For the molecule `c1cnc2cc3c(cc2n1)C1CNCC3C1`, the activity change, negative = inhibition was -6.05% and -6%.

With `O=C(OC1C[C@H]2CC[C@@H](C1)[N+]21CCCC1)C(O)(c1ccccc1)c1ccccc1` (stereo partly drawn), the activity change, negative = inhibition was -4.34%.

Consider `CN(C)CCC=C1c2ccccc2CCc2ccccc21`, for which the Potency is 20 µM (active).

On to `NC(=O)C(c1ccccc1)(c1ccccc1)[C@@H]1CCN(CCc2ccc3c(c2)CCO3)C1`, for which the activity change, negative = inhibition is -1.98%.

With `Cc1ccc2c(n1)Oc1ccc(C(C)C(=O)OCC(=O)N(C)C)cc1C2` (stereo not drawn), the Potency result is “inactive”.
